Laboratory results as given in ChEMBL document CHEMBL3433997, “St. Jude Leishmania screening dataset” (2016).

Molecular target: Solute carrier family 2, facilitated glucose transporter member 1 (Homo sapiens) (UniProt P11166)
Experiment: ST_JUDE_LEISH: Cytotoxicity at 2uM final concentration against transgenic Leishmania Mexicana promastigotes LmGLUT1 that are glucose transport deficient and complemented with the human glucose transporter GLUT1. Activity is measured by DNA content using SYBR green in vitro
Format: functional

Solute carrier family 2, facilitated glucose transporter member 1 (Homo sapiens), sequence (P11166 whole entry): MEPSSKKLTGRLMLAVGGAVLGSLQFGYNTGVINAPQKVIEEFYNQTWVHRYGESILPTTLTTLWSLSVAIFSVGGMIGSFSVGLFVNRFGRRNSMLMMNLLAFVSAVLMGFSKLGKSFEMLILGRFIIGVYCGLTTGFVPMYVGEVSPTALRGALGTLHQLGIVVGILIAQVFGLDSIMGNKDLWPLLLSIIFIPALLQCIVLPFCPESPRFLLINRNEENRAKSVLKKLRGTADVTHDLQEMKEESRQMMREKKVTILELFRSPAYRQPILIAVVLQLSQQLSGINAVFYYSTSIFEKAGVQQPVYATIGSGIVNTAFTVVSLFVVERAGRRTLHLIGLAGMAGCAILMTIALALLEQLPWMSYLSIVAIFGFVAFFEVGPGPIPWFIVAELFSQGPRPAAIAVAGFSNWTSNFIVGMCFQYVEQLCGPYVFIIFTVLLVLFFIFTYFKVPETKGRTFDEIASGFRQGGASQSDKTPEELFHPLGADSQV

Row | Structure (SMILES) | inhibition
1 | CCCCCCCN1CCC(NC(=O)Nc2ccnc3ccc(OC)cc23)C(CO)C1 (stereo not drawn) | -0.96%
2 | CS(=O)(=O)N(c1cccc(F)c1)c1cc(C(=O)N[C@@H](Cc2ccccc2)[C@H](O)CNCc2cccc(C(F)(F)F)c2)cc(N2CCCC2=O)c1 | -2.34%
3 | CCCCc1ccc(CCNCCCCCCNCCc2ccc(O)c(O)c2)cc1 | 0.01%
4 | CN1CCN(c2cc3c(cc2Cl)CCN3C(=O)Cc2ccc(Cl)c(NC(=O)Nc3cccc([N+](=O)[O-])c3)c2)CC1 | -0.26%
5 | Cc1cccc2nc(-c3cccc(-c4cccc(CNCc5ccccc5)c4)c3)[nH]c12 | 1.86%
6 | Cc1ccc(-c2nn3c(O)c4c(nc3c2C)CCCC4)cc1 | -0.48%
7 | Cc1ccc2c(O)c([N+](=O)[O-])c(O)nc2c1 | -1.72%
8 | CC(C)(C)c1ccc(NC(=O)c2cccc(CN3CCCN(Cc4ccc(F)cc4)CC3)c2)cc1 | 3%
9 | COc1cccc(-c2cnc(N)c(-c3nc4ccc(C(F)(F)F)cc4[nH]3)c2)c1 | 4.93%
10 | CS(=O)(=O)NCCCNCc1cccc(-c2ccc(-c3nc4cc(C(F)(F)F)ccc4[nH]3)s2)c1 | 1.55%
11 | O=C(c1cc(C(=O)Nc2ccccc2)c(=O)n(-c2ccccc2)c1)c1cc(Cl)ccc1O | 3.8%
12 | Cc1ccc(Cn2ncc(N3CCCNCC3)c(Cl)c2=O)cc1NC(=O)Nc1ccc(-c2ccccc2)cc1 | 3.82%
13 | CS(=O)(=O)c1ccc2c(c1)CCN(CCC1CCC(NC(=O)C(=Cc3ccc(Cl)cc3Cl)c3ccc(-c4ccccc4)cc3)CC1)CC2 (stereo not drawn) | -0.33%
14 | CCCCc1ccc(S(=O)(=O)Nc2ccc3c(c2)CCN(Cc2c[nH]c4cnccc24)CC3)cc1 | -1.78%
15 | Cc1ccccc1C1CCN(C2CCC(NC(=O)/C=C/c3cccc(F)c3)CC2)CC1 (stereo not drawn) | 6.96%
16 | COCCNCc1ccc(-c2ccccc2CNC2CCN(Cc3ccccc3)CC2)cc1 | 1.97%
17 | COc1cccc(C(O)CNc2ccnc(Nc3ccc(Cl)cc3)n2)c1 (stereo not drawn) | 6%
18 | COc1ccc(OC)c2c1CC1NCC2c2c(OC)ccc(OC)c21 (stereo not drawn) | 2.86%
19 | CCCCNCc1cc(Cl)c2ccccc2c1O | 7.17%
20 | COc1ccc(C2CC(c3cccs3)=NN2C(=O)COc2cccc(C(C)=O)c2)cc1OC (stereo not drawn) | 0.04%

Row | Structure (SMILES) | inhibition
21 | O=C(Nc1cccc(CN2CCCN(Cc3ccc4c(c3)OCO4)CC2)c1)c1ccc(Cl)c(Cl)c1 | 6.43%
22 | Nc1c(Cl)cc(C(O)CNCCCCCCOCCc2ccc(CO)s2)cc1Cl (stereo not drawn) | 2.77%
23 | Cc1cc(=NN=CC=Cc2ccccc2)c2ccc(F)cc2[nH]1 | -1.45%
24 | Clc1ccc(CNCCCCCCCNCc2ccc(Cl)c(Cl)c2)cc1Cl | -1.86%
25 | CCCCCCCC1=NN2C(=N)C(=Cc3cc(Br)c(OCc4ccc(F)cc4)c(OCC)c3)C(=O)N=C2S1 | 3.23%
26 | Cc1nc(Cl)c2c(-c3ccccc3)csc2n1 | 0.55%
27 | COc1cc(C)nc2ccc(NC(=O)c3ccc(C(=O)Nc4ccc5nc(C)cc(OC)c5c4)cc3)cc12 | -1.93%
28 | OC(CNCc1ccccc1OCc1ccccc1)c1cccc(C(F)(F)F)c1 (stereo not drawn) | 15.1%
29 | O=C(/C=C/c1ccc(Cl)c(Cl)c1)NCCCCCCN1CCCN(C(=O)Nc2cc(Cl)cc(Cl)c2)CC1 | 0.67%
30 | COc1ccc(OCCCON2C(=N)N=C(N)NC2(C)C)cc1 | 5%
31 | COc1ccccc1N1CCN(c2cccc(F)c2C#N)CC1 | 8.24%
32 | Cc1[nH]c(C)c(-c2ccc(-c3cccc(C(F)(F)F)c3)nc2)c(=O)c1Br | 9.61%
33 | CCCC(=O)Nc1ccc(Cl)c(NC(=O)COc2cc(C)ccc2C(C)C)c1 | 9.77%
34 | CCc1c[nH]c2c(N3CCCC3=O)cc(C(=O)N[C@@H](Cc3ccccc3)[C@H](O)CNC(C)(C)CCCC(C)C)cc12 | 12.2%
35 | COc1cc(C(=O)NCCCN2CCN(c3cccc(Cl)c3)CC2)ccc1-c1nc2cc(Cl)c(F)cc2[nH]1 | 1.22%
36 | CC1CCc2c(C(=O)N3CCc4ccccc4C3)csc2C1 (stereo not drawn) | 1.39%
37 | COc1ccc(F)cc1-c1ccccc1CNC(=O)CN(C)S(=O)(=O)c1cc(C)cc(Cl)c1C | 1.17%
38 | Cc1cccc(CN2CCCN(Cc3ccc(C(=O)Nc4ccc(C(C)(C)C)cc4)cc3)CC2)c1 | 1.47%
39 | O=C(/C=C/c1ccc(Cl)cc1)NCCCCCN1CCC(C(=O)Nc2cccc(Cl)c2)CC1 | 2.16%

Molecular target: Hexose transporter 1 (Plasmodium falciparum) (UniProt O97467)
Experiment: ST_JUDE_LEISH: Cytotoxicity at 2uM final concentration against transgenic Leishmania Mexicana promastigotes LmPfHT that are glucose transport deficient and complemented with the Plasmodium falciparum hexose transporter. Activity is measured by DNA content using SYBR green in vitro
Format: functional

Row | Structure (SMILES) | inhibition
40 | CCCCCCCN1CCC(NC(=O)Nc2ccnc3ccc(OC)cc23)C(CO)C1 (stereo not drawn) | -1.62%
41 | CS(=O)(=O)N(c1cccc(F)c1)c1cc(C(=O)N[C@@H](Cc2ccccc2)[C@H](O)CNCc2cccc(C(F)(F)F)c2)cc(N2CCCC2=O)c1 | -1.22%
42 | CCCCc1ccc(CCNCCCCCCNCCc2ccc(O)c(O)c2)cc1 | -0.03%
43 | CN1CCN(c2cc3c(cc2Cl)CCN3C(=O)Cc2ccc(Cl)c(NC(=O)Nc3cccc([N+](=O)[O-])c3)c2)CC1 | -1.82%
44 | Cc1cccc2nc(-c3cccc(-c4cccc(CNCc5ccccc5)c4)c3)[nH]c12 | 0.34%
45 | Cc1ccc(-c2nn3c(O)c4c(nc3c2C)CCCC4)cc1 | 1.68%
46 | Cc1ccc2c(O)c([N+](=O)[O-])c(O)nc2c1 | 1.03%
47 | CC(C)(C)c1ccc(NC(=O)c2cccc(CN3CCCN(Cc4ccc(F)cc4)CC3)c2)cc1 | 2.6%
48 | COc1cccc(-c2cnc(N)c(-c3nc4ccc(C(F)(F)F)cc4[nH]3)c2)c1 | 5.1%
49 | CS(=O)(=O)NCCCNCc1cccc(-c2ccc(-c3nc4cc(C(F)(F)F)ccc4[nH]3)s2)c1 | 2.21%
50 | O=C(c1cc(C(=O)Nc2ccccc2)c(=O)n(-c2ccccc2)c1)c1cc(Cl)ccc1O | 3.56%
51 | Cc1ccc(Cn2ncc(N3CCCNCC3)c(Cl)c2=O)cc1NC(=O)Nc1ccc(-c2ccccc2)cc1 | 4.05%
52 | CS(=O)(=O)c1ccc2c(c1)CCN(CCC1CCC(NC(=O)C(=Cc3ccc(Cl)cc3Cl)c3ccc(-c4ccccc4)cc3)CC1)CC2 (stereo not drawn) | 3.12%
53 | CCCCc1ccc(S(=O)(=O)Nc2ccc3c(c2)CCN(Cc2c[nH]c4cnccc24)CC3)cc1 | -0.79%
54 | Cc1ccccc1C1CCN(C2CCC(NC(=O)/C=C/c3cccc(F)c3)CC2)CC1 (stereo not drawn) | 8.22%
55 | COCCNCc1ccc(-c2ccccc2CNC2CCN(Cc3ccccc3)CC2)cc1 | 2.36%
56 | COc1cccc(C(O)CNc2ccnc(Nc3ccc(Cl)cc3)n2)c1 (stereo not drawn) | 5.73%
57 | COc1ccc(OC)c2c1CC1NCC2c2c(OC)ccc(OC)c21 (stereo not drawn) | 2.69%
58 | CCCCNCc1cc(Cl)c2ccccc2c1O | 7.57%
59 | COc1ccc(C2CC(c3cccs3)=NN2C(=O)COc2cccc(C(C)=O)c2)cc1OC (stereo not drawn) | -0.46%

Row | Structure (SMILES) | inhibition
60 | O=C(Nc1cccc(CN2CCCN(Cc3ccc4c(c3)OCO4)CC2)c1)c1ccc(Cl)c(Cl)c1 | 5.95%
61 | Nc1c(Cl)cc(C(O)CNCCCCCCOCCc2ccc(CO)s2)cc1Cl (stereo not drawn) | 1.49%
62 | Cc1cc(=NN=CC=Cc2ccccc2)c2ccc(F)cc2[nH]1 | 2.91%
63 | Clc1ccc(CNCCCCCCCNCc2ccc(Cl)c(Cl)c2)cc1Cl | -1.24%
64 | CCCCCCCC1=NN2C(=N)C(=Cc3cc(Br)c(OCc4ccc(F)cc4)c(OCC)c3)C(=O)N=C2S1 | 3.17%
65 | Cc1nc(Cl)c2c(-c3ccccc3)csc2n1 | -0.74%
66 | COc1cc(C)nc2ccc(NC(=O)c3ccc(C(=O)Nc4ccc5nc(C)cc(OC)c5c4)cc3)cc12 | -1.5%
67 | OC(CNCc1ccccc1OCc1ccccc1)c1cccc(C(F)(F)F)c1 (stereo not drawn) | 11.6%
68 | O=C(/C=C/c1ccc(Cl)c(Cl)c1)NCCCCCCN1CCCN(C(=O)Nc2cc(Cl)cc(Cl)c2)CC1 | 0.41%
69 | COc1ccc(OCCCON2C(=N)N=C(N)NC2(C)C)cc1 | 1.09%
70 | COc1ccccc1N1CCN(c2cccc(F)c2C#N)CC1 | 6.93%
71 | Cc1[nH]c(C)c(-c2ccc(-c3cccc(C(F)(F)F)c3)nc2)c(=O)c1Br | 8.1%
72 | CCCC(=O)Nc1ccc(Cl)c(NC(=O)COc2cc(C)ccc2C(C)C)c1 | 8.41%
73 | CCc1c[nH]c2c(N3CCCC3=O)cc(C(=O)N[C@@H](Cc3ccccc3)[C@H](O)CNC(C)(C)CCCC(C)C)cc12 | 9.72%
74 | COc1cc(C(=O)NCCCN2CCN(c3cccc(Cl)c3)CC2)ccc1-c1nc2cc(Cl)c(F)cc2[nH]1 | 0.6%
75 | CC1CCc2c(C(=O)N3CCc4ccccc4C3)csc2C1 (stereo not drawn) | 0.87%
76 | COc1ccc(F)cc1-c1ccccc1CNC(=O)CN(C)S(=O)(=O)c1cc(C)cc(Cl)c1C | 1.94%
77 | Cc1cccc(CN2CCCN(Cc3ccc(C(=O)Nc4ccc(C(C)(C)C)cc4)cc3)CC2)c1 | 1.6%
78 | O=C(/C=C/c1ccc(Cl)cc1)NCCCCCN1CCC(C(=O)Nc2cccc(Cl)c2)CC1 | 2.2%
